The test system of assay [1] is Wnt5a (protein binding on small-molecule microarray). In words: small molecules binding Wnt5a protein – biophysical, small-molecule microarray, 635/667 nm fluorescence, primary screen (AID 1142).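 Note: fluorescence read at 667 nm with signal to noise per printed feature.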 The following applies: 635 nm fluorescence, higher = more signal.
The nature of assay [2]: ATP-based viability of Huh7 replicon cells – cell-based, CellTiter-Glo luminescence, basal, 48 h, cytotoxicity control for HCV replication inhibitor project, primary screen (AID 1143).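 Note: Huh7 hepatoma cells carrying a hepatitis C replication reporter with no stimulus; test concentration not given here.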 The following applies: higher = more signal, called active from +8 up or from −8 down. For orientation: A replicon is a self-replicating genome or part of one, used to study replication in cells.

Assay [3] in a line: Pseudomonas biofilm growth suppression – PAO1 strain, BacTiter-Glo luminescence, LB-PBS, primary screen (AID 1144). The following applies: P. aeruginosa PAO1 biofilm, 12 h, higher = more signal.
The nature of assay [4]: basal CRE-LacZ reporter activity in PC12 – cell-based, unstimulated, primary screen (AID 1145). The following applies: no forskolin, luminescence, 4.5 h, higher = more signal, called active from +8 up or from −8 down.
Assay [5] is described as follows: forskolin-driven CRE-LacZ activity in PC12 – cell-based, CRE-LacZ reporter, forskolin-stimulated, primary screen (AID 1146).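 Note: PC12 cells with 6xCRE LacZ reporter stimulated by forskolin 10 µM; beta-galactosidase reporter signal reflecting CREB driven transcription.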 Conditions: luminescence, 4.5 h, higher = more signal, called active from +8 up or from −8 down.
In assay [6] the target is Streptavidin (Streptomyces avidinii) (UniProt P22629). In words: compounds binding control protein streptavidin – biophysical, small-molecule microarray, 635/667 nm fluorescence, artefact control for SMM compound annotation, primary screen (AID 1147).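 Note: signal reflects streptavidin binding to arrayed compounds as a control protein.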 The following applies: higher = more signal.
Chain of Streptavidin (Streptomyces avidinii) (P22629 whole entry, looked up): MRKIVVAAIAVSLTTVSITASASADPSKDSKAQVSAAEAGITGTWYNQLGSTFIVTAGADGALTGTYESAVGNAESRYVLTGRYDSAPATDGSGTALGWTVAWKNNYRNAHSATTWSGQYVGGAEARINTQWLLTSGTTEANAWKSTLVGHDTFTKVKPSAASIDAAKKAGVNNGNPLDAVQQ
Assay [7] can be described thus: probe aInhba binding on compound microarray – biochemical, small-molecule microarray, 635/667 nm fluorescence, primary screen (AID 1148).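 Note: score merges 667nm spot fluorescence with signal-to-noise for antibody binding to printed compounds.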 Conditions: higher = more signal.
For assay [8], the target named is Torsin-1A (Homo sapiens) (UniProt O14656). The assay can be described thus: TOR1A wild-type binding on microarray – cell lysate, small-molecule microarray, lysate, 635/667 nm, primary screen (AID 1149). The following applies: COS7 hTOR1A-WT lysate, 635 nm fluorescence, higher = more signal.
Chain of Torsin-1A (Homo sapiens) (O14656 whole entry, looked up): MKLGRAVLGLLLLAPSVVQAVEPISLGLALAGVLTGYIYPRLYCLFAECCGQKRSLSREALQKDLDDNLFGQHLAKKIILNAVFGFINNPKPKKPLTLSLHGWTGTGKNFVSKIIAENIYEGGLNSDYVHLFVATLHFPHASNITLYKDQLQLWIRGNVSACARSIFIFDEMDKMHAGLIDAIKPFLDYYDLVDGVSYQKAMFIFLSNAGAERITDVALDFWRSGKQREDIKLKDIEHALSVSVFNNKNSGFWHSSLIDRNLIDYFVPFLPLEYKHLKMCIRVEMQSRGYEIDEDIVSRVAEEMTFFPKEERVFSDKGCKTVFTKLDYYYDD
Assay [9] has the same target. The assay can be described thus: torsin A mutant lysate binding on microarrays – cell lysate, small-molecule microarray, COS7 lysate, 635/667 nm fluorescence, primary screen (AID 1150).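 Note: score pools 667 nm emission and signal to noise measuring lysate protein binding.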 The following applies: COS7 hTOR1A mutant lysate, 635 nm fluorescence, higher = more signal.
For assay [10], the system named is Sonic hedgehog protein (Shh). In words: Sonic hedgehog microarray binding compounds – biochemical, small-molecule microarray, 635/667 nm fluorescence, primary screen (AID 1151).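 Note: Shh protein binding to compounds spotted on small-molecule microarray slides; score combines spot fluorescence intensity with signal-to-noise across triplicate slides.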 The following applies: 635 nm fluorescence, higher = more signal.
Assay [11] in a line: optical density shifts of acrAB sulA E. coli – strain DRC41, OD650, 48 h, E. coli filamentation inducer project, primary screen (AID 1152).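 Note: E. coli MC1000 strain DRC41 lacking acrAB efflux pump and sulA.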 The following applies: higher = more signal, called active from +8 up or from −8 down.
Assay [12] can be described thus: probe aLefty1 binding on compound microarray – biochemical, small-molecule microarray, 635/667 nm fluorescence, primary screen (AID 1153).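 Note: score merges spot fluorescence with signal-to-noise ratio from the scanned slide images.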 Conditions: higher = more signal.
A short description of assay [13]: plasmodial surface anion channel blockers, osmotic lysis – cell-based, P. falciparum Indochina, OD700, 1 h, primary screen (AID 1154). Conditions: P. falciparum Indochina infected RBC osmotic lysis, higher = more signal, called active from +8 up or from −8 down.
Assay [14] can be described thus: plasmodial surface anion channel blockers, osmotic lysis – cell-based, P. falciparum Indochina, OD700, 2 h, primary screen (AID 1155).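 Note: lysis reports solute entry through the parasite surface anion channel PSAC.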 Conditions: P. falciparum Indochina infected erythrocytes, higher = more signal, called active from +8 up or from −8 down.
Assay [15] in a line: changes in parasitized red cell lysis, either direction – P. falciparum Indochina, OD700, 3 h, PSAC antagonist project, primary screen (AID 1156). The following applies: P. falciparum-infected erythrocytes, osmotic lysis, higher = more signal, called active from +8 up or from −8 down.
Assay [16] can be described thus: plasmodial surface anion channel blockers, osmotic lysis – cell-based, P. falciparum Indochina, OD700, 18 h, primary screen (AID 1157). The following applies: P. falciparum Indochina infected erythrocytes, osmotic lysis OD700, 18 h; higher = more signal, called active from +8 up or from −8 down.
The nature of assay [17]: S6 kinase pathway phospho-S6 level changes – cell-based, A549, cytoblot, luminescence, serum-stimulated, primary screen (AID 1158).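 Note: serum-stimulated A549 lung adenocarcinoma cells; signal is phosphorylated S6 detected by cytoblot immunostaining with HRP secondary.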 The following applies: 5 h, higher = more signal.
In assay [18] the target is NADPH oxidase 2 (Homo sapiens) (UniProt P04839). The assay can be described thus: compounds shifting NOX2 Amplex Red fluorescence – cell-based, HEK293-NOX2, PMA-stimulated, NOX inhibitor project, primary screen (AID 1159). Note: test concentration not given here. Conditions: 45 min, higher = more signal, called active from +8 up or from −8 down.
Chain of NADPH oxidase 2 (Homo sapiens) (P04839 whole entry, looked up): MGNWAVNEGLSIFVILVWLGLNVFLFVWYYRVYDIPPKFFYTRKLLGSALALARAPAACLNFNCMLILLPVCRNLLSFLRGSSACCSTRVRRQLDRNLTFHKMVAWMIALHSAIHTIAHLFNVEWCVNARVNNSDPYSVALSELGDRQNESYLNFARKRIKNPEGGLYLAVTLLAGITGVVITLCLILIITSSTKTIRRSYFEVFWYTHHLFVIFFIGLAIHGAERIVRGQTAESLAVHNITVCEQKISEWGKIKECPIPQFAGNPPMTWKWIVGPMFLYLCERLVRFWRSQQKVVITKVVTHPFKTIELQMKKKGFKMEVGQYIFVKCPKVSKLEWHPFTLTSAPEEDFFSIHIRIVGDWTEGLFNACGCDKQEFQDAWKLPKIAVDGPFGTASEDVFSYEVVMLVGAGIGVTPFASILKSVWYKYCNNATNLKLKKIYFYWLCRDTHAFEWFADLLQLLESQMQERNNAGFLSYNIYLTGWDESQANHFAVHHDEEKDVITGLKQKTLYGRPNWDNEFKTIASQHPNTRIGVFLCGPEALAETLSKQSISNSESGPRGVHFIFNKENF
For assay [19], the target named is NADPH oxidase 4 (Homo sapiens) (UniProt Q9NPH5). The assay can be described thus: compounds shifting NOX4 Amplex Red fluorescence – cell-based, HEK293-NOX4, tetracycline-induced, NOX inhibitor project, primary screen (AID 1160). The following applies: HEK293-NOX4, Amplex Red H2O2 fluorescence, 45 min; higher = more signal, called active from +8 up or from −8 down.
Chain of NADPH oxidase 4 (Homo sapiens) (Q9NPH5 whole entry, looked up): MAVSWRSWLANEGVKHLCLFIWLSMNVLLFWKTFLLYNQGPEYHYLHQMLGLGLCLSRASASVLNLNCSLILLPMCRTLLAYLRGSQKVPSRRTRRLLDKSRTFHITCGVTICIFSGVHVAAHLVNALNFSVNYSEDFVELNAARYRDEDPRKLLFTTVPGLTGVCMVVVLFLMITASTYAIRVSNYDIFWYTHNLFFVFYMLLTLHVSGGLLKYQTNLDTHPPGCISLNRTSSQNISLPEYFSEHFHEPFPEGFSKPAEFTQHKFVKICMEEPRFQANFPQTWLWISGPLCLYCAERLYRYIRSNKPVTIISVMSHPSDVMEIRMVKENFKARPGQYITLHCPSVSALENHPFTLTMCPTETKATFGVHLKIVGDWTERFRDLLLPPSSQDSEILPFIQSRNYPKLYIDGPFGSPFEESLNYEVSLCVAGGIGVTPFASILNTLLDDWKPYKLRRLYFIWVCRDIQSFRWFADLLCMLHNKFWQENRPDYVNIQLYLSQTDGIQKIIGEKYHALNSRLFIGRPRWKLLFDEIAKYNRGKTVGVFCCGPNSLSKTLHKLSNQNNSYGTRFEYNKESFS

Assay [20] deals with NADPH oxidase 5 (Homo sapiens) (UniProt Q96PH1). In words: compounds shifting NOX5 Amplex Red fluorescence – cell-based, HEK293-NOX5, NOX inhibitor project, primary screen (AID 1161). Conditions: HEK293-NOX5, ionomycin, 45 min, higher = more signal.
Chain of NADPH oxidase 5 (Homo sapiens) (Q96PH1 whole entry, looked up): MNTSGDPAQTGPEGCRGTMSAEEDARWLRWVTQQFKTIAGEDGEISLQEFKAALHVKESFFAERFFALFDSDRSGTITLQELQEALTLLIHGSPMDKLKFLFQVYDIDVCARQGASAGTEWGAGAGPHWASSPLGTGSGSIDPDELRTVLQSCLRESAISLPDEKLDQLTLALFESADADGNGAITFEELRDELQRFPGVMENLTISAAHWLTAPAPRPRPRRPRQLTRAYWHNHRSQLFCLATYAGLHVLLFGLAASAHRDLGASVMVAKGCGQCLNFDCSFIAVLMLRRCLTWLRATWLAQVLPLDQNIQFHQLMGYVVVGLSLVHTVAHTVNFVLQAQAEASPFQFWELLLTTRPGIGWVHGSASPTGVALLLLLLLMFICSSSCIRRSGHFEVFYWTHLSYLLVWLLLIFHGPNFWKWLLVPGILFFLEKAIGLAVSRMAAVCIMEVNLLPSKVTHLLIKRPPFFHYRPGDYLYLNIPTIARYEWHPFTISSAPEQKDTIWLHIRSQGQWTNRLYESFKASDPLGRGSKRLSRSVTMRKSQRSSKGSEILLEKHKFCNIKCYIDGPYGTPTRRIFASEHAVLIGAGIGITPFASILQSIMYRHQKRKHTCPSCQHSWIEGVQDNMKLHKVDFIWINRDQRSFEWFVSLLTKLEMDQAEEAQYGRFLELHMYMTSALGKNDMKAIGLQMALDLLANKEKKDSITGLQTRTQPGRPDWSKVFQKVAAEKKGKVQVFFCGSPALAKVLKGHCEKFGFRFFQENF

Calls of active or inactive are those of the source. Unless noted, the rule behind the calls is not given here.

For `CO[C@@H]1COC(=O)CC=C[C@@H](C)[C@H](OC)COC(=O)[C@H](COCc2ccccc2)NC(=O)CC=C[C@H]1C`, the composite z-score was -0.0092 in assay [1]; -1.15 in assay [6]; -0.253 in assay [7]; 1.35 with Torsin-1A (Homo sapiens) [8]; 0.263 with Torsin-1A (Homo sapiens) [9]; 1.5 in [10]. In [12], this compound registered a composite z-score of -0.147. For the same compound, the z-score in assay [2] was -0.069 (inactive); in [3], 0.204 (inactive); in assay [4], 0.0664 (inactive); in assay [5] it was -0.707 (inactive); in assay [11], -0.991 (inactive); in [13] it was -0.129 (inactive). Besides, the z-score is 0.151 (inactive) in assay [14]; 0.181 (inactive) in assay [15]; 0.354 (inactive) in assay [16]; 0.354 in [17]; -1.79 (inactive) in assay [18]; 0.0385 (inactive) in assay [19]. Also, the z-score in assay [20] was found to be 0.0539.

Regarding `CC(C)=C1C(=O)C(c2ccccc2)=C2CN3C(=O)N(CCc4ccccc4)C(=O)[C@]3(Cc3ccc(F)cc3)[C@H]21`, the composite z-score in [1] is -0.506; in assay [6], 0.0452; in assay [7] it was 0.205; with Torsin-1A (Homo sapiens) [8], -2.38; with Torsin-1A (Homo sapiens) [9] it was -1.7; in assay [10], -1.74. Further, the composite z-score in assay [12] worked out at 0.318. In addition, the z-score in [2] was -0.934 (inactive); in assay [3], -0.00959 (inactive); in [4] it was 0.576 (inactive); in [5], 1.73 (inactive); in assay [11] it was -2.71 (inactive); in assay [13] it was 20.9 (active). The z-score in assay [14] is 4.68 (inactive); in [15], 1.48 (inactive); in [16], 0.813 (inactive); in assay [17] it was -0.51; in assay [18], -0.578 (inactive); in assay [19], -1.03 (inactive). Further, in [20], the z-score was -1.11.

Regarding `O=C1O[C@@H](c2ccccc2)[C@@H](c2ccccc2)N2[C@@H](c3ccc(OCCO)cc3)[C@]3(C(=O)Nc4ccc(C#CCCO)cc43)[C@@H](C(=O)N3CCCCCCC3)[C@H]12`, the composite z-score in [1] turned out to be 0.825; in assay [6], 2.31; in [7] it was 1.75; with Torsin-1A (Homo sapiens) [8] it was 0.782; in the assay with Torsin-1A (Homo sapiens) [9] it was 1.31; in assay [10], 1.59. In [12], this compound came in with a composite z-score of 2.79. Further, the z-score in assay [2] was -1.11 (inactive); in assay [3] it was -0.928 (inactive); in [4], -0.168 (inactive); in [5], 0.0629 (inactive); in assay [11] it was 0.974 (inactive); in assay [13], 4.33 (inactive). Besides, the z-score in [14] is 1.27 (inactive); in assay [15], 0.526 (inactive); in assay [16] it was 0.737 (inactive); in assay [17], -0.178; in assay [18], 1.6 (inactive); in assay [19], 0.824 (inactive). Besides, the z-score in assay [20] amounted to 1.08.

Regarding `C=CCC(OC(C)=O)[C@@H]1[C@@H](N(Cc2cc3ccccc3o2)C(=O)Cc2ccc(F)cc2)c2cc(OCCCO)ccc2N1C(=O)Cc1ccc(OC)cc1` (stereo not given in full), the composite z-score in assay [1] was -0.368; in [6] it was 0.0444; in assay [7], -0.045; with Torsin-1A (Homo sapiens) [8] it was -0.499; in the assay with Torsin-1A (Homo sapiens) [9] it was -0.522; in assay [10], 0.603. This compound registered a composite z-score in assay [12] of -0.06. In addition, the z-score in [2] was -0.276 (inactive); in assay [3], 0.00133 (inactive); in assay [4], 1.27 (inactive); in assay [5], 0.515 (inactive); in assay [11] it was -0.778 (inactive); in [13] it was 1.05 (inactive). The z-score was 0.172 (inactive) in assay [14]; -0.67 (inactive) in [15]; -0.133 (inactive) in assay [16]; -0.597 in [17]; 0.2 (inactive) in assay [18]; 0.727 (inactive) in assay [19]. In addition, the z-score in [20] was -0.743.

Consider `COC(=O)[C@@H]1CCCN1C(=O)[C@@H](C)CO`, for which the composite z-score is 0.111 in [1]; 0.746 in assay [6]; -0.183 in [7]; 1.26 in the assay with Torsin-1A (Homo sapiens) [8]; 0.546 with Torsin-1A (Homo sapiens) [9]; 0.202 in assay [10]. Moreover, the composite z-score in assay [12] is -0.147. The z-score in [2] is -2.44 (inactive); in assay [3], -0.985 (inactive); in assay [4], -0.347 (inactive); in assay [5] it was -0.397 (inactive); in assay [11], -0.926 (inactive); in [13] it was 0.34 (inactive). Moreover, the z-score in assay [14] was -0.603 (inactive); in assay [15], 0.864 (inactive); in assay [16], -1.69 (inactive); in [17], 1.4; in [18] it was -0.366 (inactive); in assay [19], -0.739 (inactive). Moreover, in assay [20], the z-score is -1.15.

For the origin of these results see PubChem BioAssay.
